CYP2C9 inh = blockers of cytochrome P450 2C9 activity – biochemical, luminescence, ADME assay, primary screen | P11712 | CYP2C9 Supersomes, luciferin-H conversion | inhibition, % at 5 µM | 96,000 tested, 20% active;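 active = blocking of liver enzyme CYP2C9 beyond about 50% at 5 µM, limit read from the data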
CYP2C9 activ = human CYP2C9 activators, primary screen, biochemical, luminescence | Cytochrome P450 2C9 (Homo sapiens), P11712 | recombinant CYP2C9, luciferin-H conversion; stronger effect = higher value; factor 1 = untreated enzyme, 0 = blocked | activation factor at 5 µM | 96,000 tested, 1.4% active;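 active = activation factor of 2 or more for CYP2C9 at a 5 µM dose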;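 also: 0 = sulfaphenazole-blocked wells and 1 = vehicle-only wells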
CYP2C19 activ = human CYP2C19 activators, primary screen, biochemical, luminescence; Cytochrome P450 2C19 (Homo sapiens), P33261; recombinant CYP2C19, luciferin-H EGE luminescence; stronger effect = higher value; 0 = fully inhibited enzyme, 1 = untreated enzyme; activation factor at 5 µM; 96,000 tested, under 10 active;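 active = activation factor of at least 2 at 5 µM in the primary screen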;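 also: 0 = wells with 2.5 mM tranylcypromine and 1 = vehicle-only wells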
PLAP activator = PLAP enzyme activators, biochemical, luminescence, HTS | purified PLAP enzyme, luminescent substrate read-out; stronger effect = higher value | AID 696, 2007 | activation fold at 20 µM | 96,000 tested, 1.2% active; in the data active = activation fold above about 2
Target sequence (P05187 whole entry, looked up): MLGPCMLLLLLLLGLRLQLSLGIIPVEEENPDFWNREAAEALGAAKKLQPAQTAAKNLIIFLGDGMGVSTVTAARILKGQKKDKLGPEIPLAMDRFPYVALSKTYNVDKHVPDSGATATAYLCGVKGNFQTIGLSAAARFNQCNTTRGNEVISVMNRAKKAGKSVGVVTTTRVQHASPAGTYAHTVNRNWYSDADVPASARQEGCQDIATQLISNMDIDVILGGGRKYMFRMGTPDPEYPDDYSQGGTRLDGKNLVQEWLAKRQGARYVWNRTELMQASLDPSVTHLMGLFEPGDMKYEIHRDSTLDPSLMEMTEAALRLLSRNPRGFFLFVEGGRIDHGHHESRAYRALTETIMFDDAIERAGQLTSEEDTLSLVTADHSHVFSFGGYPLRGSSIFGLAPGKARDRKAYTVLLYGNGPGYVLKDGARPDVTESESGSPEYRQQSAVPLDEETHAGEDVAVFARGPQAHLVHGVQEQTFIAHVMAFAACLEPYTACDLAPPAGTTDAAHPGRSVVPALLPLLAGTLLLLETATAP
CYP2C19 inh = blockers of cytochrome P450 2C19 activity – biochemical, luminescence, ADME assay, primary screen; CYP2C19 Supersomes, luciferin-H EGE luminescence, 30 min; inhibition, % at 5 µM; 96,000 tested, 21% active; AID 778, 2007;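 active = CYP2C19 inhibition above a set limit at 5 µM in the primary screen, cut at about 50% in these data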;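 also: plate controls were negative control wells for no effect and 2.5 mM tranylcypromine positive control for full effect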
* = called active by the depositor. The list is a sample of the results.

Results for CCOC(=O)C1CCN(S(=O)(=O)c2cnc[nH]2)CC1 ?
CYP2C9 inh: 98*; CYP2C9 activ: 0; CYP2C19 activ: 0.4; PLAP activator: 0.9; CYP2C19 inh: 58*

How did OCCCCNCc1ccc(OCc2ccc(Cl)cc2)cc1 do in these assays?
CYP2C9 inh: -13; CYP2C9 activ: 1.1; CYP2C19 activ: 1; PLAP activator: 1.4; CYP2C19 inh: -4

Results for O=C(CSc1ncn[nH]1)Nc1c(F)cc(F)cc1Br ?
CYP2C9 inh: -2; CYP2C9 activ: 1; CYP2C19 activ: 0.8; PLAP activator: 2.1*; CYP2C19 inh: 16

Results for CCOC(=O)C(C)Sc1nnc(CNC(=O)c2ccc(OC)cc2)n1C1CCCCC1 (stereo unspecified) ?
CYP2C9 inh: 21; CYP2C9 activ: 0.8; CYP2C19 activ: 0.4; PLAP activator: 1.3; CYP2C19 inh: 62*

Results for COc1ccc(S(=O)(=O)Nc2cccc(Cl)c2)cc1OC ?
CYP2C9 inh: -53; CYP2C9 activ: 1.5; CYP2C19 activ: 0.1; PLAP activator: 1.2; CYP2C19 inh: 93*

Results for O=C(c1cccc(F)c1)N1CCN(C(=O)c2cc(-c3ccc(Cl)cc3Cl)on2)CC1 ?
CYP2C9 inh: 39; CYP2C9 activ: 0.6; CYP2C19 activ: 0.2; PLAP activator: 1.4; CYP2C19 inh: 80*

What do the screens show for `Cc1ccccc1Cn1c2ccccc2c2cn[nH]c(=O)c21`?
CYP2C9 inh: 17; CYP2C9 activ: 0.8; CYP2C19 activ: 0.8; PLAP activator: 1; CYP2C19 inh: 24

Results for O=C(CN1C(=O)c2ccccc2C1=O)Nc1sc2c(c1C(=O)NCC1CCCO1)CCC2 (stereo unspecified) ?
CYP2C9 inh: 8; CYP2C9 activ: 0.9; CYP2C19 activ: 1.1; PLAP activator: 1; CYP2C19 inh: -9

What do the screens show for `COc1ccc(N2CCN(c3nc4c(c(=O)n(C)c(=O)n4C)n3CCCc3ccccc3)CC2)cc1`?
CYP2C9 inh: 25; CYP2C9 activ: 0.8; CYP2C19 activ: 0.9; PLAP activator: 1.1; CYP2C19 inh: 13

What do the screens show for `CCOc1ccc2oc(-c3ccccc3)c(C(=O)O)c2c1`?
CYP2C9 inh: -12; CYP2C9 activ: 1.1; CYP2C19 activ: 1.1; PLAP activator: 0.8; CYP2C19 inh: -10

How did COc1ccc(CCn2c(N)c(C#N)c3nc4ccccc4nc32)cc1OC do in these assays?
CYP2C9 inh: 40; CYP2C9 activ: 0.6; CYP2C19 activ: 0; PLAP activator: 0.9; CYP2C19 inh: 98*

Results for CC1(C)CC(=O)C=C(NC2CCCCCC2)C1 ?
CYP2C9 inh: 5; CYP2C9 activ: 1; CYP2C19 activ: 1; PLAP activator: 0.9; CYP2C19 inh: 2

What do the screens show for `Cc1sc2ncnc(NCCN3CCOCC3)c2c1C`?
CYP2C9 inh: 17; CYP2C9 activ: 0.8; CYP2C19 activ: 1; PLAP activator: 1.2; CYP2C19 inh: -2

Results for COc1ccc(Cc2nc(-c3ccccc3)no2)cc1 ?
CYP2C9 inh: 17; CYP2C9 activ: 0.8; CYP2C19 activ: 0.7; PLAP activator: 0.9; CYP2C19 inh: 27

How did O=c1cc(-c2ccccc2)nc(SCc2ccccc2)[nH]1 do in these assays?
CYP2C9 inh: 16; CYP2C9 activ: 0.8; CYP2C19 activ: 0.9; PLAP activator: 1.2; CYP2C19 inh: 6

Results for O=C1[C@@H]2C(c3ccccc3Cl)=NO[C@@H]2C(=O)N1Cc1ccccc1 ?
CYP2C9 inh: 73*; CYP2C9 activ: 0.3; CYP2C19 activ: 0; PLAP activator: 1.2; CYP2C19 inh: 99*

Results for CC1CC1C(=O)OCC(=O)NC(=O)NCc1ccco1 (stereo unspecified) ?
CYP2C9 inh: 5; CYP2C9 activ: 0.9; CYP2C19 activ: 0.9; PLAP activator: 1; CYP2C19 inh: 14

How did Cc1cc(=O)oc2ccc(OCC(=O)N(Cc3ccc(F)cc3)Cc3ccco3)cc12 do in these assays?
CYP2C9 inh: 89*; CYP2C9 activ: 0.1; CYP2C19 activ: 0.1; PLAP activator: 1.5; CYP2C19 inh: 86*

What do the screens show for `COc1ccc(C(F)(F)F)cc1N/C=C\c1nnnn1-c1ccccc1`?
CYP2C9 inh: 71*; CYP2C9 activ: 0.3; CYP2C19 activ: 0.3; PLAP activator: 1; CYP2C19 inh: 65*

How did CC1=C(C(N)=O)C(c2ccc(C)o2)C(C(N)=O)=C(C)N1 do in these assays?
CYP2C9 inh: 7; CYP2C9 activ: 0.9; CYP2C19 activ: 0.9; PLAP activator: 0.8; CYP2C19 inh: 6

What do the screens show for `COc1ccccc1/C=C/C(=O)c1ccc(Cl)cc1`?
CYP2C9 inh: 1; CYP2C9 activ: 1; CYP2C19 activ: 0.8; PLAP activator: 0.8; CYP2C19 inh: 24

How did CN1CC(=O)Nc2ccc(F)cc2C1=O do in these assays?
CYP2C9 inh: -10; CYP2C9 activ: 1.1; CYP2C19 activ: 1; PLAP activator: 0.9; CYP2C19 inh: 0

What do the screens show for `CCCCC(=O)Nc1cc(NC(=O)CC)ccc1Cl`?
CYP2C9 inh: 6; CYP2C9 activ: 0.9; CYP2C19 activ: 0.9; PLAP activator: 1; CYP2C19 inh: 7

Results for CC1CN(C2CCN(C(=O)COc3ccc(Cl)cc3)CC2)CC(C)O1 (stereo unspecified) ?
CYP2C9 inh: 3; CYP2C9 activ: 1; CYP2C19 activ: 0.9; PLAP activator: 1.2; CYP2C19 inh: 9

Results for Cc1[nH]nc2ncc(C(=O)c3cc(F)ccc3O)cc12 ?
CYP2C9 inh: -10; CYP2C9 activ: 1.1; CYP2C19 activ: 0.4; PLAP activator: 1.4; CYP2C19 inh: 58*

Results for CC(=O)c1ccc(NC(=O)CCNS(=O)(=O)c2cccc3nonc23)cc1 ?
CYP2C9 inh: -6; CYP2C9 activ: 1.1; CYP2C19 activ: 0.5; PLAP activator: 0.9; CYP2C19 inh: 49

How did Cc1nc(N)c(C#N)c(-c2ccccc2Cl)c1C do in these assays?
CYP2C9 inh: -29; CYP2C9 activ: 1.3; CYP2C19 activ: 0.9; PLAP activator: 0.8; CYP2C19 inh: 10

Results for COc1ccc(Cc2nc(-c3ccc(-n4cccc4)cc3)no2)cc1OC ?
CYP2C9 inh: 14; CYP2C9 activ: 0.9; CYP2C19 activ: 1.1; PLAP activator: 1.2; CYP2C19 inh: -9

What do the screens show for `O=C(NC1CCCCCC1)C1CCN(S(=O)(=O)c2ccc(F)cc2)CC1`?
CYP2C9 inh: -3; CYP2C9 activ: 1; CYP2C19 activ: 1; PLAP activator: 1; CYP2C19 inh: 4

What do the screens show for `COc1ccc(-c2nnn(CC(=O)N(C3CCCCC3)C(C)C(=O)NC3CCCC3)n2)cc1OC` (stereo unspecified)?
CYP2C9 inh: 68*; CYP2C9 activ: 0.3; CYP2C19 activ: 0.2; PLAP activator: 2*; CYP2C19 inh: 83*

Source: PubChem
